Assay results as given in PubChem BioAssay (EPA / NIEHS).
“And” between values parts separate entries of the source, which are not always exact repeats. Equal values may be shown once. Records with an inconclusive call do not appear. More than one record can exist for a structure, and the calls need not agree. The source made the active and inactive calls. Rule for the calls, unless noted: active = hit-call score of the fitted dose curve at least 0.9, where 1 is the maximum; inactive = score below 0.9.

Tests used:
[1] = APR_HepG2_CellCycleArrest_1hr: Apredica 1-hour HepG2 Assay for Cell Cycle Arrest (AID 2282666); settings: high-content imaging, actives raise or lower the signal
Method in brief: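 HepG2 cells exposed for 1 h to 0.39–200 uM compound (0.5% DMSO). Fixed, Hoechst-stained nuclei imaged by ArrayScan; DNA content quantified by Cell Cycle analysis; bidirectional fit against DMSO.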

[2] = ACEA_ER_80hr: ACEA Biosciences xCELLigence Real-Time Cell Analysis on Estrogen Receptor Agonism for Proliferation (AID 2282667; active = hit-call score of the fitted dose curve at least 0.9, where 1 is the maximum); settings: T47D proliferation, impedance (xCELLigence), 80 h
Method in brief: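 Real-time impedance growth kinetics of human T-47D breast cells read 80 h after dosing, gain-of-signal fitted relative to DMSO. Compounds: 1:4 serial series, top final concentration 100 uM, n = 2.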

[3] = APR_HepG2_CellLoss_1hr: Apredica 1-hour HepG2 Assay for Cell Loss (AID 2282668); settings: high-content imaging;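 note: curves fitted both ways against DMSO so gain or loss of cells counts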
Method in brief: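 HepG2 cells were treated for 1 h with compound at 0.39–200 uM, in duplicate, in 0.5% DMSO. After formaldehyde fixation, Hoechst 33342-stained nuclei were imaged on an ArrayScan to count cells. Data were fitted bidirectionally versus DMSO.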

[4] = APR_HepG2_p53Act_1hr: Apredica 1-hour HepG2 Assay for p53 Activation (AID 2282671); settings: high-content imaging, actives raise or lower the signal
Method in brief: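 HepG2 cells treated 1 h with compound at 0.39–200 uM (10 concentrations, duplicate) in 0.5% DMSO. Formaldehyde-fixed, permeabilised cells immunostained for p53 with Hoechst 33342; high-content imaging, bidirectional fit versus DMSO.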

[5] = APR_HepG2_MitoticArrest_1hr: Apredica 1-hour HepG2 Assay for Mitotic Arrest (AID 2282672); settings: high-content imaging, actives raise or lower the signal
Method in brief: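 HepG2 cells exposed 1 hr to compounds at 0.39–200 uM (0.5% v/v DMSO final), then fixed in 3.7% formaldehyde and immunostained for phospho-histone H3 with Hoechst 33342. Mitotic arrest scored by automated fluorescence imaging, fitted bidirectionally versus DMSO.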

[6] = APR_HepG2_P-H2AX_1hr: Apredica 1-hour HepG2 Assay for H2AX Phosphorylation (AID 2282673); settings: high-content imaging, actives raise or lower the signal
Method in brief: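 HepG2 dosed 1 hr at 0.39-200 uM (0.5% DMSO final), duplicate. Fixed in 3.7% formaldehyde, Triton permeabilized, immunostained for phospho-histone H2A.x (1:200) with Hoechst 33342; ArrayScan 20x imaging, bidirectional fit vs DMSO.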

[7] = APR_HepG2_MitoMass_1hr: Apredica 1-hour HepG2 Assay for Mitochondrial Mass (AID 2282674); settings: high-content imaging, actives raise or lower the signal
Method in brief: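 HepG2 cells dosed 1 hr with 0.39-200 uM compound (0.5% DMSO), duplicate wells. Mitochondria stained with 250 nM MitoTracker Red CMXRos for 30 min before formaldehyde fixation, imaged at 20x by ArrayScan; bidirectional fit versus DMSO.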

[8] = APR_HepG2_MicrotubuleCSK_1hr: Apredica 1-hour HepG2 Assay for Microtubule CSK Stabilty (AID 2282669); settings: HepG2 microtubule cytoskeleton imaging, actives raise or lower the signal
Method in brief: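 HepG2 cells exposed 1 h to 0.39–200 uM compound (0.5% DMSO, duplicates), then formaldehyde-fixed, permeabilized and immunostained for alpha-tubulin with Hoechst nuclei. Imaged by ArrayScan high-content analysis; bidirectional fit versus DMSO.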

[9] = APR_HepG2_NuclearSize_1hr: Apredica 1-hour HepG2 Assay for Nuclear Size (AID 2282670); settings: high-content imaging, actives raise or lower the signal
Method in brief: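 HepG2 cells dosed 1 hr with 0.39–200 uM compound (0.5% DMSO), formaldehyde-fixed, Hoechst 33342-stained and imaged at 20x; nuclear diameter from nuclear stain, fitted bidirectionally against DMSO.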

[10] = APR_HepG2_MitoMembPot_1hr: Apredica 1-hour HepG2 Assay for Mitochondrial Membrane Potential (AID 2282675); settings: imaging, actives raise or lower the signal
Method in brief: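 HepG2 cells dosed 1 hour with 0.39–200 uM compound in duplicate, 0.5% DMSO final. MitoTracker Red CMXRos (250 nM, 30 min) loaded before formaldehyde fixation; fluorescence quantified by high-content imaging, bidirectional fitting versus DMSO.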

Measured: AC50

COC(=O)c1ccccc1C(=O)O
inactive: [1] | [2] | [3] | [4] | [5] | [6] | [7]

C[C@]12C[C@H](O)[C@H]3[C@@H](CCC4=CC(=O)CC[C@@]43C)[C@@H]1CC[C@@H]2C(=O)CO
active: [2] 32.8 nM and 26.6 nM and 102 nM

CCN(Cc1c(F)cccc1Cl)c1c([N+](=O)[O-])cc(C(F)(F)F)cc1[N+](=O)[O-]
active: [2] 2.12 µM
inactive: [3] | [4] | [5] | [6] | [7]

C=CCOC(Cn1ccnc1)c1ccc(Cl)cc1Cl (configuration not stated)
inactive: [1] | [3] | [8] | [4] | [5] | [6] | [7]

COC(=O)c1ccc(I)cc1S(=O)(=O)NC(=O)Nc1nc(C)nc(OC)n1
inactive: [1] | [3] | [4] | [5] | [6] | [7]

C[C@]12CC[C@@H]3c4ccc(O)cc4C[C@@H](CCCCCCCCCS(=O)CCCC(F)(F)C(F)(F)F)[C@H]3[C@@H]1CC[C@@H]2O (some centres not stated)
active: [2] 6.15 µM and 9.53 µM

CCCN(CCC)C(=O)SCC
inactive: [2] | [3] | [4] | [5] | [6] | [7]

CCSC(=O)N(CC(C)C)CC(C)C
inactive: [2] | [3] | [8] | [4] | [5] | [6] | [7]

CC(C)CCCCCCc1ccc(O)cc1
active: [2] 320 nM [middle of 4 runs]

O=C(O)c1ccccc1
inactive: [2]

N[C@@H](Cc1cc(I)c(Oc2ccc(O)c(I)c2)c(I)c1)C(=O)O
active: [2] 40 µM and 25 µM

CCOC(=O)C(C)Oc1ccc(Oc2cnc3cc(Cl)ccc3n2)cc1 (configuration not stated)
inactive: [1] | [2] | [3] | [5] | [6] | [7]

O=C(c1ccccc1)C1CCCCC1
active: [2] 9.92 µM and 6.21 µM and 50 µM

CCCCN(CCC(=O)OCC)C(C)=O
inactive: [2]

CCN(CC)C(=O)c1cccc(C)c1
inactive: [1] | [2] | [3] | [8] | [5] | [6] | [7]

C#C[C@]1(O)CC[C@H]2[C@@H]3CCC4=CC(=O)CC[C@@H]4[C@H]3CC[C@@]21CC
active: [2] 2.58 nM and 3.4 nM and 143 nM

CCCCN(CCCC)C(=S)S
active: [2] 89.4 µM

CCOC(=O)c1ccc(O)cc1
active: [2] 11.4 µM [middle of 4 runs]

Cc1nn(C)c(Oc2ccccc2)c1C=NOCc1ccc(C(=O)OC(C)(C)C)cc1
inactive: [3] | [8] | [9] | [4] | [5] | [6] | [7]
active: [2] 0.00439 µM

CCCCOC(=O)[C@@H](C)Oc1ccc(Oc2ccc(C(F)(F)F)cn2)cc1
inactive: [3] | [4] | [5] | [6] | [7]
active: [2] 13.7 µM

CC(=O)S[C@@H]1CC2=CC(=O)CC[C@]2(C)[C@H]2CC[C@@]3(C)[C@@H](CC[C@@]34CCC(=O)O4)[C@H]12
active: [2] 10.7 µM and 174 nM
inactive: [2]

N#CSCSc1nc2ccccc2s1
inactive: [1] | [3] | [5]
active: [6] 27.5 µM | [7] 28.1 µM

CCCOC(=O)c1ccc(C(=O)OCCC)nc1
inactive: [2] | [3] | [9] | [4] | [5] | [6] | [7]

O=C(Nc1ccc([N+](=O)[O-])cc1Cl)c1cc(Cl)ccc1O
inactive: [2] | [3] | [8] | [4] | [5] | [6] | [7]

O=C(c1ccc(O)cc1O)c1ccc(O)cc1O
active: [2] 756 nM and 805 nM and 548 nM

CCCCCCC(C)OC(=O)COc1nc(F)c(Cl)c(N)c1Cl (configuration not stated)
active: [3] 113 µM | [6] 100 µM | [7] 64 µM
inactive: [1] | [8] | [4] | [5] | [10]

CCOC(=O)NCCOc1ccc(Oc2ccccc2)cc1
inactive: [1] | [2] | [3] | [4] | [5] | [6] | [7]

COCCO
inactive: [2] | [3] | [9] | [4] | [5] | [6] | [7] | [10]

CCCN(CCC)c1c([N+](=O)[O-])cc(C(F)(F)F)c(N)c1[N+](=O)[O-]
active: [6] 109 µM | [7] 158 µM
inactive: [2] | [3] | [4] | [5]
